# Experimental data taken from PubChem BioAssay AID372 (MTDP, 2006).
# The whole screen tested about 100,000 compounds, of which about 770 (0.77%) were called active. The sample as a whole holds a higher share of actives than the screen did. Values without a mark were called inactive. Cut-off read from the data, not from the text of the source: active = inhibition above about 50%; inactive = the rest.
# Molecular target: Gag-Pol polyprotein (Human immunodeficiency virus type 1 group M subtype B (isolate HXB2)) (UniProt P04585)
# Test: RNase H inhibition, HIV 1 Gag Pol polyprotein, FRET biochemical assay, screening (AID 372)
# Conditions: HIV-1 RT RNase H, FRET RNA/DNA substrate fluorescence; at 10 µM; hits give high values
row,Compound,inhibition
1,O=C1/C(=C/c2ccc([N+](=O)[O-])cc2)C=C(c2ccccc2)N1c1ccc(O)cc1,54% (active)
2,Cc1cc(OCC(=O)N2CCN(c3ccccn3)CC2)ccc1Br,24%
3,Cc1ccc(/C(N)=N/OC(=O)c2ccc(C)cc2Cl)cc1,10%
4,Cc1cc(/C=C2/SC(=S)NC2=O)c(C)n1-c1ccc(Cl)c(Cl)c1,53% (active)
5,Cc1ccc(-c2nc3ccccc3o2)cc1NC(=O)COc1ccc(Cl)cc1,9%
6,Cc1cccc(N2C(=O)C(Cl)=C(Cl)C2=O)c1C,4%
7,CCCC(=O)Nc1ccc(NC(=O)c2ccc(-c3ccc([N+](=O)[O-])cc3OC)o2)cc1,56% (active)
8,O=[N+]([O-])c1ccc(OCCCN2CCCCC2)cc1,0%
9,COc1cc(/C=c2\sc3nc4c(C)c(C)ccc4n3c2=O)cc(OC)c1O,58% (active)
10,COc1ccc(/C=N/NC(=S)Nc2cccc(C)c2)c2ccccc12,5%
11,CCOC(=O)C1=C(C)N=c2s/c(=C\c3ccc(-c4cccc([N+](=O)[O-])c4)o3)c(=O)n2C1c1ccc(C)cc1 (centres undefined),19%
12,O=C1c2ccc(-c3nc4ccccc4c(=O)o3)cc2C(=O)N1c1cccc(I)c1,0%
13,Cc1cc(C)c(/C(O)=C/c2nc3ccccc3oc2=O)c(C)c1,0%
14,CCOc1cc(C(=S)N2CCOCC2)cc(Br)c1O,13%
15,CC(=O)Nc1cc(C(N)=O)c(Cl)cc1Cl,1%
16,O=C(Nc1ccc2nn(-c3ccccc3)nc2c1)c1ccc(Cl)c([N+](=O)[O-])c1,21%
17,COc1ccc(C(=O)CSc2nc3c(c(-c4ccc(C)o4)c2C#N)CCCC3)cc1,15%
18,O=C(COc1ccccc1Cl)Nc1cccc(NC(=O)c2cccc(Cl)c2)c1,38%
19,C=CCOC(=O)C1=C(C)N(CC)C(=O)NC1c1ccc(Br)cc1 (centres undefined),4%
20,Cc1ccc(S(=O)(=O)N/N=C/c2ccc(C(=O)O)cc2)cc1,0%
21,N#Cc1cc2c(N)c(C(=O)c3ccccc3)sc2nc1N,8%
22,Cc1sc(NC(=O)c2ccc(F)cc2)c(C(N)=O)c1C,8%

row,Compound,inhibition
1,C#CCSc1nncn1C(=O)/C=C/c1ccco1,19%
2,CC(C)=NNC(=O)C(=O)Nc1cccc(Cl)c1,10%
3,CCOC(=O)COc1ccc(C=O)cc1OCC,0%
4,COCCCNC(=O)CN(c1ccc(OC)cc1OC)S(C)(=O)=O,9%
5,OC(COc1ccccc1Cl)Cn1cnc2ccccc21 (centres undefined),5%
6,O=C(N1CCN(C(c2ccccc2)c2ccccc2)CC1)C12CC3CC(CC(C3)C1)C2,25%
7,O=C1NC(=O)N(Cc2ccccc2)C(=O)/C1=C/c1ccc(-c2cccc([N+](=O)[O-])c2)o1,38%
8,O=C(Nc1ccc2oc(-c3cccc(I)c3)nc2c1)c1ccc2c(c1)OCCO2,56% (active)
9,COc1cc(/C=C2\SC(N)=NC2=O)cc(Br)c1OCc1cccc2ccccc12,30%
10,Cc1ccnc(NC(=O)c2cc(-c3ccc(C)c(C)c3)nc3ccccc23)c1,4%
11,O=C(Nc1ccc2oc(-c3ccccc3F)nc2c1)C(Cl)(Cl)Cl,8%
12,Cc1nn(C)c(C)c1Sc1ccc(Br)cc1,37%
13,Cc1cc2nc(-c3ccc(NC(=O)c4cccnc4)cc3O)oc2cc1C,12%
14,COc1ccc(/C=C2\SC(=S)N(CCC(=O)Nc3cc(Cl)ccc3O)C2=O)cc1,53% (active)
15,O=C(N/N=C/c1ccc(F)cc1)c1cc(-c2ccc3ccccc3c2)n[nH]1,17%
16,Cc1cc(C)c2c(=O)[nH]c(SCC(=O)c3ccc(Br)cc3)nc2n1,20%
17,Cc1ccc(NC(=O)/C=C/c2ccc3c(c2)OCO3)c(C)c1,10%
18,Cc1ccc(C(=O)Nc2ccc3nn(-c4cccc([N+](=O)[O-])c4)nc3c2)cc1,54% (active)
19,Cc1ccc(/C=C2/SC(=S)NC2=O)cc1[N+](=O)[O-],8%
20,CCOc1ccc(N2C(=O)NC(=O)/C(=C\c3ccc(Sc4ccccc4)o3)C2=O)cc1,15%
21,O=C1NC(=O)N(c2ccccc2F)C(=O)/C1=C/c1ccc(I)o1,0%
22,O=[N+]([O-])c1ccccc1S(=O)(=O)Nc1ccc(S(=O)(=O)N2CCOCC2)cc1,51% (active)

row,Compound,inhibition
1,CC1=C(C(=O)OCc2ccccc2)C(c2ccccc2Br)C2=C(CC(c3ccccc3)CC2=O)N1 (centres undefined),32%
2,CC1=C(C(=O)OC(C)C)C(c2cccc(F)c2)C2=C(CCCC2=O)N1 (centres undefined),4%
3,COc1cccc(C(=O)N2c3ccc(C)cc3-c3c(ssc3=S)C2(C)C)c1,13%
4,CC(C)COc1ccc(C(=O)Nc2ccc(-c3nc4ccccc4o3)cc2)cc1,64% (active)
5,CCOc1ccc(/C=C2\SC(=S)N(CCC(=O)Nc3cccnc3)C2=O)cc1,22%
6,Cc1ccc([N+](=O)[O-])cc1NC(=O)c1cccc2c1C(=O)c1ccccc1-2,0%
7,CCOC(=O)C1=C(C)N=c2s/c(=C\c3ccc(-c4cc(C)c(C)c([N+](=O)[O-])c4)o3)c(=O)n2C1c1ccc(Cl)cc1 (centres undefined),37%
8,O=C(Nc1ccccc1Cl)c1ccc(N2C(=O)c3ccccc3C2=O)cc1,16%
9,Cc1sc(NC(=O)/C=C/c2ccc(Cl)cc2Cl)c(C(N)=O)c1C,26%
10,CCOc1ccc(NC(=S)NC(=O)c2ccccc2)c([N+](=O)[O-])c1,11%
11,O=c1nc(/C=C/c2ccc(-c3ccc([N+](=O)[O-])cc3Cl)o2)cc(C(F)(F)F)[nH]1,20%
12,O=C(NCc1ccccn1)Nc1ccc(Cl)c(Cl)c1,9%
13,O=C1c2ccccc2NC(c2ccccc2F)N1c1ccc(Cl)cc1 (centres undefined),5%
14,O=C1NN(c2ccccc2)C(=O)/C1=C/c1ccc(-c2cccc([N+](=O)[O-])c2)o1,31%
15,O=C(CSCc1cccc(Br)c1)N=Nc1c(O)[nH]c2ccccc12,16%
16,COc1ccc(Cl)cc1C(=O)Nc1ccc(Cl)c(-c2nc3ncccc3o2)c1,57% (active)
17,Cc1cc(OCC(=O)O)c2c(C)c(Cc3ccccc3)c(=O)oc2c1,4%
18,O=C(N/N=C/c1ccc(O)c(O)c1)c1ccc(O)cc1,37%
19,CCOc1ccccc1OCCOc1cccc(Br)c1,3%
20,N#C/C(=C\c1cc(Br)c(O)c(Br)c1)C(=O)Nc1ccccc1Br,14%
